Reference: the supplement of paper PMC6555819

Experiments:
Assay in all cases: PBM binding z-score (relative to random genomic background probes); higher = stronger binding; sequences stand for … in GC…GCGATTGACAGCGTAGAATGAAGG
[1] = tested on: FXR:RXRa (NR concentration 270 nM, RXRa partner concentration 90 nM)
How it was run: (§1)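 Regression normalization was applied to scanned fluorescence from custom Agilent 4×180K protein-binding microarrays. Before scanning, arrays were incubated 1 h with ligand-free nuclear receptor dimers, and binding was detected with antibodies against each partner (one per run). Binding z-scores use the random background probes as reference.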

[2] = tested on: LXRa:RXRa (NR concentration 270 nM, RXRa partner concentration 90 nM)
How it was run: as §1

[3] = tested on: LXRa homodimer (NR concentration 270 nM)
How it was run: as §1

[4] = tested on: LXRb:RXRa (NR concentration 270 nM, RXRa partner concentration 90 nM)
How it was run: as §1

[5] = tested on: LXRb homodimer (NR concentration 270 nM)
How it was run: as §1

[6] = tested on: PPARa:RXRa (NR concentration 270 nM, RXRa partner concentration 90 nM)
How it was run: as §1

[7] = tested on: PPARg:RXRa (NR concentration 180 nM, RXRa partner concentration 90 nM)
How it was run: as §1

[8] = tested on: PPARg:RXRa 270nM:90nM, anti-RXR (NR concentration 270 nM, RXRa partner concentration 90 nM)
How it was run: as §1

[9] = tested on: PPARg:RXRa 30nM:10nM, anti-RXR (NR concentration 30 nM, RXRa partner concentration 10 nM)
How it was run: as §1

[10] = tested on: PPARg:RXRa 90nM:30nM, anti-RXR (NR concentration 90 nM, RXRa partner concentration 30 nM)
How it was run: as §1

[11] = tested on: PPARg:RXRa DBDmut IVT, anti-RXR (DBD mutation: RXRa K156A/R161A, NR concentration 270 nM, RXRa partner concentration 90 nM)
How it was run: as §1

[12] = tested on: PPARg:RXRa IVT, anti-PPARg (NR concentration 270 nM, RXRa partner concentration 90 nM)
How it was run: as §1

[13] = tested on: PPARg DBDmut:RXRa IVT, anti-PPARg (DBD mutation: PPARg1 K132A/R137A, NR concentration 270 nM, RXRa partner concentration 90 nM)
How it was run: as §1

[14] = tested on: PPARg DBDmut IVT, anti-PPARg (DBD mutation: PPARg1 K132A/R137A, NR concentration 270 nM)
How it was run: as §1

[15] = tested on: PPARg homodimer (NR concentration 180 nM)
How it was run: as §1

[16] = tested on: PXR:RXRa (NR concentration 270 nM, RXRa partner concentration 90 nM)
How it was run: as §1

[17] = tested on: PXR homodimer (NR concentration 270 nM)
How it was run: as §1

[18] = tested on: RARa:RXR (NR concentration 270 nM, RXRa partner concentration 90 nM)
How it was run: as §1

[19] = tested on: RARa homodimer (NR concentration 270 nM)
How it was run: as §1

[20] = tested on: RARb:RXRa (NR concentration 270 nM, RXRa partner concentration 90 nM)
How it was run: as §1

Row | Sequence | PBM binding z-score [1] | PBM binding z-score [2] | PBM binding z-score [3] | PBM binding z-score [4] | PBM binding z-score [5] | PBM binding z-score [6] | PBM binding z-score [7] | PBM binding z-score [8] | PBM binding z-score [9] | PBM binding z-score [10] | PBM binding z-score [11] | PBM binding z-score [12] | PBM binding z-score [13] | PBM binding z-score [14] | PBM binding z-score [15] | PBM binding z-score [16] | PBM binding z-score [17] | PBM binding z-score [18] | PBM binding z-score [19] | PBM binding z-score [20]
1 | AATACAGGGTCATCGTAAGCCAGAGTACGCACAG | 7.41 | 6.05 | 2.24 | 4.69 | 1.14 | 6.1 | 6.63 | 5.96 | 2.84 | 4.83 | 2.67 | 4.15 | 1.58 | 1.04 | 1.65 | 4.05 | 1 | 4.6 | 0.623 | 4.43
2 | TCGAGTAGGTTACCAATGGGACATTCAGCTTTCT | 0.203 | 1.04 | -0.603 | 0.366 | -0.806 | 0.841 | 0.563 | 1.2 | 1.11 | 1.08 | 2.84 | 2.43 | -0.217 | 0.266 | -0.26 | 0.0751 | -0.84 | 0.149 | -0.599 | 0.695
3 | TCTTGTAGATCAACAGGATGTTAAGAAAGATCGA | 0.365 | 0.173 | -0.3 | 0.12 | -0.659 | 0.612 | 0.227 | 1.3 | 2.66 | 1.97 | 1.7 | 0.652 | 0.783 | 1.26 | -0.565 | 0.147 | -0.381 | 0.44 | 0.0345 | -0.191
4 | ACTAGCAGTCCAAGTTTGGGTCACTCAAACAAAG | 0.21 | 0.226 | -0.0309 | 0.795 | -0.524 | 1.13 | -0.105 | 0.22 | -0.155 | -0.0965 | -0.573 | 0.678 | -0.264 | -0.283 | -0.0489 | 0.921 | -0.137 | 1.4 | -0.47 | 1.24
5 | GCTCGTAGATCAAGGTTAAGAAAGACTAAGCTAA | -0.496 | 0.698 | -0.704 | 0.341 | -1.05 | 1.03 | -0.16 | 0.485 | -0.162 | 0.0383 | -0.49 | -0.249 | -1.42 | -0.839 | -1.01 | 0.125 | -0.272 | 0.412 | -0.428 | 0.601
6 | TGGAGTAGGTTAGTCGGGGCATTCAGCCAACATA | 0.43 | 0.268 | 0.358 | 1.05 | 1.05 | 1.31 | 0.778 | 1.32 | 0.564 | 1.22 | 3.42 | 3.51 | -0.389 | -0.234 | 1.08 | 0.401 | 0.996 | 0.374 | 0.676 | 1.03
7 | TCATATAGGTAAAGGTGCAAGTCGAACGATATGA | 0.551 | 0.493 | -0.176 | 0.57 | -0.374 | 2.77 | 4.36 | 5.55 | 4.82 | 5.79 | 3.53 | 3.68 | 0.688 | 1.15 | 0.555 | 0.241 | 0.116 | 0.949 | 0.796 | 0.566
8 | GCTAGTTGGTCATTAAAAGGTCACACACCGGTCG | 3.71 | 4.83 | 6.37 | 4.7 | 1.12 | 4.31 | 1.92 | 3.77 | 1.5 | 2.68 | 1.97 | 2.97 | -0.134 | 0.443 | 4.31 | 5.25 | 1.39 | 6.14 | 1.98 | 4.4
9 | AGAATCAGGTTAAGATCAGGGAAACAGAATACAT | 0.729 | 0.662 | 0.295 | 0.799 | 0.474 | 1.68 | 1.18 | 1.05 | 0.692 | 0.624 | 2.26 | 2.1 | 1.36 | 1.33 | 1.01 | 0.297 | 1.14 | 0.552 | 1.62 | 1.1
10 | GCTAGTTGGTCAATAAAAGGTCACACACCGGTCG | 3.63 | 5.13 | 6.33 | 4.53 | 0.973 | 4.39 | 2.18 | 3.93 | 1.16 | 2.9 | 1.64 | 3.07 | 0.532 | 0.266 | 4.72 | 5.3 | 1.4 | 5.89 | 3.47 | 4.33
11 | TGAATGAGGTTAAAGATCAGGAAACGTGGCGTCG | 3.12 | 2.5 | -0.309 | 1.69 | -0.0435 | 4.49 | 5.58 | 6.34 | 4.41 | 6.93 | 2.17 | 3.35 | 0.769 | 0.42 | 1.22 | 2.17 | -0.325 | 3.49 | -0.294 | 1.94
12 | CCTGCTAGGTCAATGGTCAGCTATAGCAGCTCGC | 2.7 | 2.23 | 0.0531 | 1.44 | 0.0202 | 3.06 | 4.45 | 4.91 | 2.6 | 4.71 | 4.67 | 3.79 | -0.186 | -0.414 | 1.14 | 0.849 | -0.745 | 1.57 | -0.658 | 3.75
13 | TAGAGTAGGTTACCAATGGGGCATTCAGCTTTCT | 0.195 | 1.62 | 0.13 | 1.22 | 1.02 | 1.68 | 1.3 | 1.96 | 1.16 | 1.72 | 4.68 | 4.33 | 0.638 | 0.725 | 1.06 | 0.312 | 0.223 | 0.669 | 1.18 | 1.33
14 | CTCGAAAGGTCGTGATCAGGTGAGTATACCAAAC | 5.37 | 3.83 | 0.129 | 3.24 | 0.0388 | 4.89 | 3.12 | 3.71 | 1.2 | 2.73 | 0.796 | 1.71 | 1.37 | 0.63 | 2.1 | 3.28 | -0.0349 | 4.26 | 0.477 | 3.96
